# Test results as given in the antibiotic and cytotoxicity screens of Wong et al. (2023).
# The whole screen tested about 39,000 compounds, of which about 3,300 (8.5%) were called active. This excerpt belongs to a sample that is enriched for actives.
# Tested on: HepG2
# Assay: cytotoxicity call (relative viability < 0.9)
# Settings: 10 µM
row,SMILES,cytotoxicity call
1,Cc1ccc(S(=O)(=O)Nc2ccc3c(c2)CC(=O)N([C@@H](C)CO)C[C@H](C)[C@H](CN(C)Cc2ccc(-c4ccccc4)cc2)O3)cc1,inactive
2,Cc1c2oc3c(C)ccc(C(=O)N[C@@H]4C(=O)N[C@H](C(C)C)C(=O)N5CCC[C@H]5C(=O)N(C)CC(=O)N(C)[C@@H](C(C)C)C(=O)O[C@@H]4C)c3nc-2c(C(=O)N[C@@H]2C(=O)N[C@H](C(C)C)C(=O)N3CCC[C@H]3C(=O)N(C)CC(=O)N(C)[C@@H](C(C)C)C(=O)O[C@@H]2C)c(N)c1=O,active
3,COc1ccc(-n2nc(CCC(=O)N(C)O)cc2-c2ccc(Cl)cc2)cc1,active
4,COCN(C#N)c1nc(N(C)C)nc(N(C)C)n1,inactive
5,Cc1[nH]c(=O)[nH]c(=O)c1S(=O)(=O)N1CCC[C@H](C(=O)NCc2ccc3c(c2)OCO3)C1,inactive
6,COc1ccc(S(=O)(=O)N2C[C@H](O)COC[C@H]3O[C@@H](CC(=O)NCCCN(C)C)CC[C@@H]32)cc1,inactive
7,COc1cccc(C#Cc2ccc3c(c2)O[C@H](CN(C)C(=O)c2ccccn2)[C@H](C)CN([C@H](C)CO)S3(=O)=O)c1,active
8,C[C@@H]1CCCCO[C@H](CN(C)Cc2ccccc2)[C@H](C)CN([C@H](C)CO)C(=O)c2cc(NS(=O)(=O)c3ccc(Cl)cc3)ccc2O1,active
9,COc1ccccc1CNC(=O)C[C@H]1C[C@H]2c3cc(NC(=O)Cc4ccncc4)ccc3O[C@H]2[C@@H](CO)O1,inactive
10,Cc1noc(C)c1NC(=O)Nc1ccc2c(c1)C(=O)N([C@H](C)CO)C[C@H](C)[C@H](CN(C)S(=O)(=O)c1ccc(F)cc1)OCCCC[C@H](C)O2,inactive
11,C[C@@H]1CCCCO[C@@H](CN(C)C(=O)Nc2ccccc2)[C@H](C)CN([C@H](C)CO)C(=O)c2cc(NC(=O)NC3CCCCC3)ccc2O1,inactive
12,C[C@H]1CCCCO[C@@H](CN(C)Cc2ccncc2)[C@@H](C)CN([C@@H](C)CO)C(=O)c2cc(NC(=O)NC3CCCCC3)ccc2O1,inactive
13,C[C@@H]1CN([C@@H](C)CO)C(=O)c2cc(C#CC3CCCC3)cnc2O[C@H]1CN(C)S(=O)(=O)c1cccc(F)c1,active
14,Cc1ccc(S(=O)(=O)N(C)C[C@@H]2OCCCC[C@@H](C)Oc3ccc(NC(=O)Nc4ccc(C(F)(F)F)cc4)cc3C(=O)N([C@H](C)CO)C[C@H]2C)cc1,inactive
15,C[C@@H]1CN([C@H](C)CO)C(=O)c2cc(NC(=O)Nc3cccc4ccccc34)ccc2O[C@H]1CN(C)Cc1ccccc1,inactive
16,C[C@@H]1CCCCO[C@H](CN(C)Cc2ccccc2)[C@@H](C)CN([C@@H](C)CO)C(=O)c2cc(NC(=O)Nc3ccc(F)cc3)ccc2O1,inactive
17,CCCNC(=O)Nc1ccc2c(c1)C(=O)N(C)C[C@@H](OC)[C@@H](C)CN(C(=O)C1CCOCC1)[C@H](C)CO2,inactive
18,Cc1ccc(S(=O)(=O)N(C)C[C@H]2OCCCC[C@H](C)Oc3ccc(NC(=O)c4ccccc4)cc3C(=O)N([C@@H](C)CO)C[C@H]2C)cc1,inactive
19,NCCCN1CCCN(CCCN)CC1,inactive
20,Nn1c(CO)nc2ccccc21,inactive
21,C[C@H](CO)N1C[C@H](C)[C@@H](CN(C)S(=O)(=O)c2cccc(F)c2)Oc2ncc(C#CC3(O)CCCC3)cc2C1=O,inactive
22,CN1C(=S)N[C@@H]2CS(=O)(=O)C[C@@H]21,inactive

row,SMILES,cytotoxicity call
1,COc1ccc(CN(C)C[C@H]2Oc3c(NC(=O)CCCCCC(=O)Nc4ccccc4N)cccc3C(=O)N([C@@H](C)CO)C[C@@H]2C)cc1,active
2,C[C@@H]1CCCCO[C@@H](CN(C)Cc2ccc3c(c2)OCO3)[C@@H](C)CN([C@H](C)CO)C(=O)c2cc(NC(=O)c3ccccc3)ccc2O1,inactive
3,COc1ccc(CN(C)C[C@@H]2Oc3c(NC(=O)Nc4cccc5ccccc45)cccc3C(=O)N([C@H](C)CO)C[C@@H]2C)cc1,inactive
4,C[C@@H]1CCCCO[C@H](CN(C)S(=O)(=O)c2ccccc2)[C@@H](C)CN([C@H](C)CO)C(=O)c2cc(NC(=O)Nc3ccccc3)ccc2O1,inactive
5,C[C@H]1CN([C@@H](C)CO)C(=O)c2cc(NS(=O)(=O)c3cccs3)ccc2O[C@H]1CN(C)S(=O)(=O)c1cccs1,inactive
6,C[C@@H]1CCCCO[C@@H](CN(C)S(=O)(=O)c2ccc(Cl)cc2)[C@@H](C)CN([C@@H](C)CO)C(=O)c2cc(NC(=O)Nc3ccccc3)ccc2O1,inactive
7,COc1ccc(S(=O)(=O)Nc2ccc3c(c2)C(=O)N([C@@H](C)CO)C[C@H](C)[C@@H](CN(C)S(=O)(=O)c2ccc(OC)cc2)O3)cc1,inactive
8,C[C@@H]1CN([C@H](C)CO)C(=O)Cc2cc(NC(=O)Nc3ccc(C(F)(F)F)cc3)ccc2O[C@H]1CN(C)Cc1ccc(C(F)(F)F)cc1,inactive
9,C[C@@H]1CCCCO[C@@H](CN(C)C(=O)Nc2cccc3ccccc23)[C@H](C)CN([C@@H](C)CO)C(=O)c2cc(NS(=O)(=O)c3cn(C)cn3)ccc2O1,inactive
10,COCC(=O)N(C)C[C@@H]1Oc2cc(C#Cc3cccnc3)ccc2S(=O)(=O)N([C@H](C)CO)C[C@@H]1C,inactive
11,C[C@@H]1CCCCO[C@@H](CN(C)C(=O)c2ccccc2)[C@H](C)CN([C@@H](C)CO)C(=O)c2cc(NC(=O)Cc3ccccc3)ccc2O1,inactive
12,C[C@@H]1CN([C@H](C)CO)C(=O)c2cccc(NS(C)(=O)=O)c2O[C@@H]1CN(C)S(=O)(=O)c1ccccc1,inactive
13,COc1cccc(S(=O)(=O)N(C)C[C@@H]2OCc3cn(nn3)CCCC(=O)N([C@@H](C)CO)C[C@@H]2C)c1,inactive
14,COc1ccc([Si](C)(C)[C@H]2[C@H](CC(=O)N3Cc4ccccc4C[C@H]3CO)O[C@@]3(C(=O)N(Cc4cccc(N5C(=O)c6cccc7cccc5c67)c4)c4ccccc43)[C@@H]2C)cc1,active
15,COCC#Cc1ccc([C@H]2[C@H]3CN(C(=O)CN4CCOCC4)CC(=O)N3[C@H]2CO)cc1,inactive
16,Cc1noc(C)c1NC(=O)N(C)C[C@@H]1Oc2c(NC(=O)C3CCOCC3)cccc2C(=O)N([C@H](C)CO)C[C@H]1C,inactive
17,c1ccc(Oc2nnc(-c3ccccc3)c3ccccc23)cc1,inactive
18,C[C@H](CO)N1C[C@H](C)[C@H](CN(C)CC2CC2)Oc2c(NS(=O)(=O)c3cccs3)cccc2C1=O,inactive
19,CO[C@@H]1CN(C)C(=O)c2ccc(NS(C)(=O)=O)cc2OC[C@H](C)N(C(=O)C2CCCCC2)C[C@H]1C,inactive
20,C[C@@H]1CCCCO[C@H](CN(C)CC2CC2)[C@H](C)CN([C@@H](C)CO)C(=O)c2cc(NC(=O)Nc3ccccc3)ccc2O1,inactive
21,C[C@H](CO)N1C[C@H](C)[C@@H](CN(C)C(=O)Nc2ccccc2)Oc2cc(C#C[C@@H](C)O)ccc2S1(=O)=O,inactive
